Data from PubChem BioAssay.
Active and inactive are the calls of the source.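 Rule for the calls: active = GFP response below 50% of the DMSO control; inconclusive = fewer than 70 events counted for a yeast strain; inactive = the rest.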

Assay: RPL19A-GFP modulators, yeast TOR pathway, confirmation, cell-based, S. cerevisiae, flow cytometry, cherry picks, mother/daughter gates (AID 2270)
Settings: S. cerevisiae RPL19A-GFP strain, 3 h, at 10 µM, stronger effect = lower value, 100 = same GFP as DMSO wells
With `Cc1ccc(C(=O)OCC(=O)Nc2ccccc2Sc2ccccc2)cc1C` the GFP response vs DMSO was 99% (inactive).
In the case of `CCCCCCc1cc2cc(-c3nnc(-c4ccccc4OC)o3)c(=O)oc2cc1O`, the GFP response vs DMSO is reported as 98.7% (inactive).
With `O=C(OCn1ncc(Br)c(Br)c1=O)c1ccc(F)cc1` the GFP response vs DMSO was 99.7% (inactive).
In the case of `CSc1ccc(-c2cc(=O)c3ccccc3o2)cc1`, the GFP response vs DMSO is reported as 92% (inactive).
In the case of `c1cc2c(cc1C1CCCCC1)c1c3n2CCCNC3CCC1` (stereo not drawn), the GFP response vs DMSO is reported as 101% (inactive).
For `CCOC(=O)C1(CCCc2ccccc2)CCN(C(=O)c2cc(C)nn2CC)CC1`, the GFP response vs DMSO was 99.3% (inactive).
In the case of `Cn1cnnc1SCC(=O)Nc1nc(-c2ccc(F)cc2)cs1`, the GFP response vs DMSO is reported as 100% (inactive).
For `O=C1C=C(c2ccccc2)C(=O)N1Nc1ccccc1`, the GFP response vs DMSO was 77.5% (inactive).
With `S=C(Sc1ccc(Cl)cc1)Sc1ccc(Cl)cc1` the GFP response vs DMSO was 97.6% (inactive).
In the case of `O=C(O)c1ccc(N/N=C/c2c(F)cccc2Cl)cc1`, the GFP response vs DMSO is reported as 99.5% (inactive).
In the case of `Cc1ccc(-c2csc(NC(=O)c3ccno3)n2)cc1`, the GFP response vs DMSO is reported as 99% (inactive).
For `Cc1nn(C)cc1C(C)NC(=O)c1cc(COc2ccc(F)c(F)c2)on1` (stereo not drawn), the GFP response vs DMSO was 101% (inactive).
In the case of `CN(O)/C=c1/ccc2c(n1)C(=O)C=CC=2`, the GFP response vs DMSO is reported as 105% (inactive).
In the case of `CCOc1ccc(S(=O)(=O)n2ccnc2C)cc1`, the GFP response vs DMSO is reported as 99.7% (inactive).
With `CCCCN(CC)S(=O)(=O)c1ccc(C(=O)Nc2nnc(-c3ccccc3Cl)o2)cc1` the GFP response vs DMSO was 98.8% (inactive).
For `Oc1c(CN2CCCCC2)cc(Br)c2cccnc12`, the GFP response vs DMSO was 106% (inactive).
In the case of `O=C(O)c1ccc(N/N=C/C(Br)=C/c2ccccc2)cc1`, the GFP response vs DMSO is reported as 98.4% (inactive).
With `Cc1ccc(NC(=O)COc2ccc(Br)cc2C)cc1` the GFP response vs DMSO was 99.5% (inactive).
In the case of `CCCn1c(=O)c(C(=O)Nc2ccccc2C(=O)OCC)c(O)c2ccccc21`, the GFP response vs DMSO is reported as 95.1% (inactive).
For `N#C/C(C(=O)Nc1ccc(Cl)cc1)=C(/S)Nc1ccccc1`, the GFP response vs DMSO was 98.8% (inactive).
In the case of `CN1/C(=C\C(=O)c2cccc(S(=O)(=O)N3CCCCC3)c2)C(C)(C)c2ccccc21`, the GFP response vs DMSO is reported as 96.8% (inactive).
For `CCn1c(=O)c(C(=O)NCc2ccc(OC)cc2)c(O)c2ccccc21`, the GFP response vs DMSO was 98.5% (inactive).
For `C/C(=N/NS(=O)(=O)c1ccccc1)c1ccc(NC(=O)C(F)(F)F)cc1`, the GFP response vs DMSO was 102% (inactive).
With `CS(=O)(=O)c1nc(-c2ccccc2)cc(C(F)(F)F)n1` the GFP response vs DMSO was 102% (inactive).
In the case of `CCOc1ccc(/C=C/C(=O)c2c(O)cc(C)oc2=O)cc1`, the GFP response vs DMSO is reported as 95.1% (inactive).
With `CCCc1[nH]nc2c1C(c1cccnc1)C(C#N)=C(N)O2` (stereo not drawn) the GFP response vs DMSO was 98.6% (inactive).
In the case of `O=C1CC(Sc2nnc(-c3ccccc3)o2)C(=O)N1c1ccccc1` (stereo not drawn), the GFP response vs DMSO is reported as 99.9% (inactive).
With `O=C(NNC(=O)C1CCCCC1)C(=O)NC1CCCCC1` the GFP response vs DMSO was 99.1% (inactive).
For `Cc1ccc(/C(C#N)=C\c2ccc(N3CCOCC3)o2)cc1`, the GFP response vs DMSO was 97.8% (inactive).
In the case of `N/C(Cc1ccc(Cl)c(Cl)c1)=N\OC(=O)c1cccs1`, the GFP response vs DMSO is reported as 94.9% (inactive).
For `Cn1cc([N+](=O)[O-])c(C(=O)Nc2nc(-c3ccc(Cl)cc3)cs2)n1`, the GFP response vs DMSO was 97.8% (inactive).
With `CCCOc1ccc(C(=O)NNC(=S)NC(=O)c2ccccc2)cc1` the GFP response vs DMSO was 114% (inactive).
With `COc1ccc(N2C(=O)c3cccc4cccc(c34)C2=O)nn1` the GFP response vs DMSO was 98% (inactive).
In the case of `Clc1ccc(OCCn2cnc3ccccc32)c(Cl)c1`, the GFP response vs DMSO is reported as 87.5% (inactive).
For `N#C/C(=C\c1ccccn1)c1nc2ccccc2s1`, the GFP response vs DMSO was 170% (inactive).
In the case of `COc1ccc(S(=O)(=O)NCC(=O)N(CC(=O)NCc2ccco2)Cc2ccc(F)cc2)cc1`, the GFP response vs DMSO is reported as 100% (inactive).
In the case of `Cc1cc(OCc2ccc(C(=O)NN=C3CCCC3)cc2)ccc1Cl`, the GFP response vs DMSO is reported as 103% (inactive).
With `CCCCC(=O)NNC(=S)NC(=O)c1ccc(C)cc1` the GFP response vs DMSO was 116% (inactive).
In the case of `Cc1ccc(N2C(=O)C3C4C=CC(CNC(=S)Nc5ccc(F)cc5)(O4)C3C2=O)cc1` (stereo not drawn), the GFP response vs DMSO is reported as 98.4% (inactive).

Same assay, conditions: S. cerevisiae RPL19A-GFP strain, 3 h, measured here: daughter cell gate, at 10 µM, stronger effect = lower value, 100 = same GFP as DMSO wells
`Cc1ccc(C(=O)OCC(=O)Nc2ccccc2Sc2ccccc2)cc1C` showed a GFP response vs DMSO of 97.8%.
Work on `CCCCCCc1cc2cc(-c3nnc(-c4ccccc4OC)o3)c(=O)oc2cc1O` yielded a GFP response vs DMSO of 99.3%.
Work on `O=C(OCn1ncc(Br)c(Br)c1=O)c1ccc(F)cc1` yielded a GFP response vs DMSO of 99.8%.
Molecule `CSc1ccc(-c2cc(=O)c3ccccc3o2)cc1` has a GFP response vs DMSO of 89.3%.
Molecule `c1cc2c(cc1C1CCCCC1)c1c3n2CCCNC3CCC1` (stereo not drawn) has a GFP response vs DMSO of 99%.
For `CCOC(=O)C1(CCCc2ccccc2)CCN(C(=O)c2cc(C)nn2CC)CC1`, the GFP response vs DMSO was 99.8%.
Molecule `Cn1cnnc1SCC(=O)Nc1nc(-c2ccc(F)cc2)cs1` has a GFP response vs DMSO of 99.1%.
With `O=C1C=C(c2ccccc2)C(=O)N1Nc1ccccc1` the GFP response vs DMSO was 88.3%.
With `S=C(Sc1ccc(Cl)cc1)Sc1ccc(Cl)cc1` the GFP response vs DMSO was 93.2%.
`O=C(O)c1ccc(N/N=C/c2c(F)cccc2Cl)cc1` showed a GFP response vs DMSO of 100%.
`Cc1ccc(-c2csc(NC(=O)c3ccno3)n2)cc1` showed a GFP response vs DMSO of 98.4%.
`Cc1nn(C)cc1C(C)NC(=O)c1cc(COc2ccc(F)c(F)c2)on1` (stereo not drawn) gave a GFP response vs DMSO of 100%.
Work on `CN(O)/C=c1/ccc2c(n1)C(=O)C=CC=2` yielded a GFP response vs DMSO of 108%.
Work on `CCOc1ccc(S(=O)(=O)n2ccnc2C)cc1` yielded a GFP response vs DMSO of 100%.
Molecule `CCCCN(CC)S(=O)(=O)c1ccc(C(=O)Nc2nnc(-c3ccccc3Cl)o2)cc1` has a GFP response vs DMSO of 99.1%.
In the case of `Oc1c(CN2CCCCC2)cc(Br)c2cccnc12`, the GFP response vs DMSO is reported as 103%.
Work on `O=C(O)c1ccc(N/N=C/C(Br)=C/c2ccccc2)cc1` yielded a GFP response vs DMSO of 97%.
Molecule `Cc1ccc(NC(=O)COc2ccc(Br)cc2C)cc1` has a GFP response vs DMSO of 97.3%.
With `CCCn1c(=O)c(C(=O)Nc2ccccc2C(=O)OCC)c(O)c2ccccc21` the GFP response vs DMSO was 96.7%.
`N#C/C(C(=O)Nc1ccc(Cl)cc1)=C(/S)Nc1ccccc1` gave a GFP response vs DMSO of 98.9%.
In the case of `CN1/C(=C\C(=O)c2cccc(S(=O)(=O)N3CCCCC3)c2)C(C)(C)c2ccccc21`, the GFP response vs DMSO is reported as 97.6%.
Molecule `CCn1c(=O)c(C(=O)NCc2ccc(OC)cc2)c(O)c2ccccc21` has a GFP response vs DMSO of 99.5%.
`C/C(=N/NS(=O)(=O)c1ccccc1)c1ccc(NC(=O)C(F)(F)F)cc1` showed a GFP response vs DMSO of 103%.
For `CS(=O)(=O)c1nc(-c2ccccc2)cc(C(F)(F)F)n1`, the GFP response vs DMSO was 105%.
With `CCOc1ccc(/C=C/C(=O)c2c(O)cc(C)oc2=O)cc1` the GFP response vs DMSO was 96.1%.
`CCCc1[nH]nc2c1C(c1cccnc1)C(C#N)=C(N)O2` (stereo not drawn) showed a GFP response vs DMSO of 97.9%.
In the case of `O=C1CC(Sc2nnc(-c3ccccc3)o2)C(=O)N1c1ccccc1` (stereo not drawn), the GFP response vs DMSO is reported as 98.7%.
With `O=C(NNC(=O)C1CCCCC1)C(=O)NC1CCCCC1` the GFP response vs DMSO was 99.8%.
For `Cc1ccc(/C(C#N)=C\c2ccc(N3CCOCC3)o2)cc1`, the GFP response vs DMSO was 97.1%.
Work on `N/C(Cc1ccc(Cl)c(Cl)c1)=N\OC(=O)c1cccs1` yielded a GFP response vs DMSO of 89.4%.
`Cn1cc([N+](=O)[O-])c(C(=O)Nc2nc(-c3ccc(Cl)cc3)cs2)n1` gave a GFP response vs DMSO of 97%.
`CCCOc1ccc(C(=O)NNC(=S)NC(=O)c2ccccc2)cc1` showed a GFP response vs DMSO of 111%.
Molecule `COc1ccc(N2C(=O)c3cccc4cccc(c34)C2=O)nn1` has a GFP response vs DMSO of 97.3%.
With `Clc1ccc(OCCn2cnc3ccccc32)c(Cl)c1` the GFP response vs DMSO was 82.3%.
Molecule `N#C/C(=C\c1ccccn1)c1nc2ccccc2s1` has a GFP response vs DMSO of 158%.
`COc1ccc(S(=O)(=O)NCC(=O)N(CC(=O)NCc2ccco2)Cc2ccc(F)cc2)cc1` gave a GFP response vs DMSO of 98.8%.
For `Cc1cc(OCc2ccc(C(=O)NN=C3CCCC3)cc2)ccc1Cl`, the GFP response vs DMSO was 98.7%.
Work on `CCCCC(=O)NNC(=S)NC(=O)c1ccc(C)cc1` yielded a GFP response vs DMSO of 111%.
Molecule `Cc1ccc(N2C(=O)C3C4C=CC(CNC(=S)Nc5ccc(F)cc5)(O4)C3C2=O)cc1` (stereo not drawn) has a GFP response vs DMSO of 99.9%.
